Data as given in PubChem BioAssay AID1628 (Sanford-Burnham Center for Chemical Genomics, 2009).
The campaign covered roughly 190,000 compounds. About 930 (0.49%) were called active. The list shows a part of the results. Entries with a potency or affinity are not part of this list. A number with no mark means an inactive call.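 Rule for the calls: active = z-score of insulin promoter reporter brightness in nuclei below -3 at 5 µM, with at least 500 cells counted; inconclusive = wells with under 500 cells, flagged as toxic or sparse; inactive = the rest.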

assay: insulin promoter down-regulators in MIN6 cells, imaging, high-content screening, mouse beta cells (AID 1628); settings: MIN6 insulin promoter GFP reporter, at 5 µM, stronger effect = lower value

SMILES | z-score
O=[N+]([O-])c1ccc(-c2ccc(/C=N/Nc3nc(NCc4ccccc4)nc(N4CCOCC4)n3)o2)cc1 | 9.01
Cc1ccc(C(=O)SC2=NCCS2)cc1 | 1.97
CCCN1C(=O)S/C(=C/c2ccc(N3CCOCC3)o2)C1=O | 14.8
CCOC(=O)c1c(C)nc2c(c1C)c(=O)oc1ccccc12 | 0.62
C=CCN1C(=O)/C(=C/c2ccc(N(C)C)cc2)S/C1=N\c1nnc(CC)s1 | 14.1
Cc1nn(-c2ccccc2)c(C)c1/C=N/NC(=O)CSc1nnc(SCc2ccccc2Cl)s1 | -3.39 (active)
C=CCN1C(=O)/C(=C\c2ccc(OC(=O)c3ccco3)c(OC)c2)SC1=S | 1.03
C=CCNC(=O)c1c2c(nc3ccccc13)-c1ccccc1CC2 | 4.54
NCC12CC3CC(C1)CC(CN)(C3)C2 | 3.09
Cc1nn(C)c(C)c1CNC(=O)c1nn2c(c1Cl)NC(c1cccs1)CC2C(F)(F)F (stereo not drawn) | -4.07 (active)
OC(COc1cccc2ccccc12)CN1CCN(c2ccccc2Cl)CC1 (stereo not drawn) | 3.51
CC(C)N1CC=C2C(C#N)=C(N)C(C#N)(C#N)[C@H](c3ccoc3)[C@H]2C1 | 9.66
COc1ccc(-c2cnn3c4c(c(C)nc23)CCN4C2CCCC2)cc1OC | -4.71 (active)
Cc1cc(C)c(C#N)c(SCC2COc3ccccc3O2)n1 (stereo not drawn) | 3.48
CCC(=O)N1CCN(c2ccccc2NC(=O)COc2cc(C)ccc2C(C)C)CC1 | -3.26 (active)
O=C(Oc1ccc2ccccc2c1)c1ccco1 | -0.59
CCOc1ccc(-c2nnn(CC(=O)c3ccc4c(c3)OCCO4)n2)cc1 | -0.23
COc1cccc(/C=N/NC(=O)c2c(C)nc3ccc(Br)cn23)c1O | -4.47 (active)
CCOC(=O)c1c(NC(=O)COC(=O)c2cc(OC)c(OC)cc2[N+](=O)[O-])sc(C)c1C | -7.34 (active)
COc1ccc(C2=Nn3c(nnc3-c3ccccc3OC)SC2)cc1OC | -3.31 (active)
COc1ccccc1Nc1nc(Cl)c(C=O)s1 | 3.19
COC(=O)c1cc(-c2c(C)oc3cc(O)ccc3c2=O)c(C)o1 | 0.55
O=C(COc1ccccc1)NCCn1ccc2ccccc21 | 1.18
N#C/C(=C\c1cc([N+](=O)[O-])c(N2CCCCC2)cc1N1CCCCC1)c1nn(-c2ccccc2)c(N)c1C#N | -3.55 (active)

SMILES | z-score
Cc1cc2nc(C3CCN(Cc4nnnn4Cc4cccs4)CC3)[nH]c2cc1C | -3.92 (active)
Cc1cccc(NC(=S)NNC(=O)c2csc(C(C)C)c2)c1 | 1.31
CC(C)(C)c1ccc(Cn2c(=N)n(CC(O)c3ccco3)c3ccccc32)cc1 (stereo not drawn) | -5.45 (active)
COc1cccc(/C=N/NC(=O)c2ccc(N(C)S(=O)(=O)c3ccccc3)cc2)c1OC | 3.8
CCCS(=O)(=O)N1CCN(Cc2ccccc2C(F)(F)F)CC1 | -0.28
Cn1c(SCC(=O)NNC(=O)Cc2ccccc2)nnc1-c1ccc(Cl)cc1 | -3.49 (active)
CCN(CC)CCCNc1nc2cc(OC)c(OC)cc2c2nc(-c3cccnc3)nn12 | -3.38 (active)
Oc1ccc(/C=N/Nc2nc(-c3ccccc3F)nc3ccccc23)c(O)c1 | 3.69
NC(=O)c1ccc(N2CCN(c3ccc(O)cc3)CC2)c([N+](=O)[O-])c1 | -3.43 (active)
Nn1c(=O)[nH]c2ccccc2c1=O | -0.08
CCOc1cc2[nH]c(=O)n(Cc3ccc(C(=O)NCCOC)cc3)c(=O)c2cc1OCC | 1.15
O=C(COc1ccc(S(=O)(=O)NCc2ccccc2)cc1Cl)N1CCOCC1 | -4.71 (active)
c1ccc(-c2ccc(-c3nccc4ccccc34)[nH]2)cc1 | 4.38
N#C/C(=C\N1CCN(Cc2ccc3c(c2)OCO3)CC1)c1nc2ccccc2s1 | 3.92
CCCNC(=O)Cn1cnc2sc(C(=O)N3CCN(Cc4ccc5c(c4)OCO5)CC3)c(C)c2c1=O | 3.66
COc1ccc(S(=O)(=O)N(CCCN2CCCC2=O)Cc2cc3c(C)ccc(C)c3[nH]c2=O)cc1 | -4.34 (active)
CC(C)NC(=O)/C(C#N)=C/c1ccc(N(C)C)o1 | 9.4
Cc1cccc(N=Cc2[nH]c3ccc(Br)c(Cl)c3c2O)c1 | 16.6
CC(C)(C)NC(=O)CSc1n[nH]c(=O)n1-c1ccccc1 | 2.5
O=S1(=O)N=C(N(CCO)/N=C/c2ccncc2)c2ccccc21 | 2.42
Cc1ccnc(N2C(=O)c3cccc4c([N+](=O)[O-])ccc(c34)C2=O)c1 | 3.14
N#C/C(=C\c1ccc(-c2ccc(C(=O)O)cc2)o1)c1nc2ccccc2[nH]1 | 6.2
CCC(c1nnnn1CCc1ccccc1)N(Cc1ccco1)Cc1cc2cccc(C)c2[nH]c1=O (stereo not drawn) | -3.08 (active)
CC1CN(Cc2cc(=O)[nH]c(C3CC3)n2)CC(C)O1 (stereo not drawn) | -3.69 (active)
